Source: PubChem (Corson Lab, School of Medicine, Indiana University)
Shown is part of a subset that was picked to be rich in hits.
FECH block: inhibitors of human ferrochelatase, primary screen, biochemical, purified FECH, Ni-mesoporphyrin absorbance. Ferrochelatase, mitochondrial (Homo sapiens), P22830. AID 1671448, 2021. calls only at 10 µM (by protocol). hit rate 3.3% among 20,000. Ni-mesoporphyrin absorbance 550 nm;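 active = enzyme reaction rate more than 3 SD below the solvent-only control wells on the same plate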;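 note: lower slope than DMSO wells means FECH inhibition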
Target sequence (P22830 whole entry, looked up): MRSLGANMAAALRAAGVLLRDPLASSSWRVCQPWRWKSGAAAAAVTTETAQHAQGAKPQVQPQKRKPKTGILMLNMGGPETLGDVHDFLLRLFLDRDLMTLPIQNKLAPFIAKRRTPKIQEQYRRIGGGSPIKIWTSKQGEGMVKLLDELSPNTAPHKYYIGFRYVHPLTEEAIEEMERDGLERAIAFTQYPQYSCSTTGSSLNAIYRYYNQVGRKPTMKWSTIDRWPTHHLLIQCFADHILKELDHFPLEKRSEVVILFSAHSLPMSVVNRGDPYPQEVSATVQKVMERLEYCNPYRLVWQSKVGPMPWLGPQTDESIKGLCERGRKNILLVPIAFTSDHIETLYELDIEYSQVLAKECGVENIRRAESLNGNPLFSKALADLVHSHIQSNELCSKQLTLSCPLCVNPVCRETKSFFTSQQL
Calls only; - = inactive; + = active, no number.

SMILES | FECH block
COc1ccc(OC)c(CNC(=O)c2ccc(CN3C(=O)CCn4nc(-c5ccccc5)cc43)cc2)c1 | -
CCc1c(C)nc2ncnn2c1Sc1ccc(NC(=O)Nc2cc(C)ccc2OC)cc1 | -
CCc1csc(CNC(=O)c2ccc(-c3ncn[nH]3)cc2)n1 | -
Cc1ccc(N(Cc2nc3nc(C)cc(C)n3n2)C(=O)c2cccc(C)c2)cc1 | +
Cn1c(=O)c(C(=O)N2CCN(c3ncccn3)CC2)nc2ccccc21 | -
Cc1cccc2[nH]c(C3CCCN3Cc3ncc[nH]3)nc12 (centres undefined) | -
CC(C)n1cnc2nc(CSc3ccccc3NC(=O)COc3ccc(F)cc3)cc(=O)n21 | -
CC(C)c1cc(Nc2ccc(F)cc2)n2nc(-c3cccnc3)nc2n1 | -
Cc1cc(C)n2nc(CN(C(=O)Cc3ccccc3)c3ccc(Cl)cc3)nc2n1 | -
CCc1ccc2c(c1)-c1ccccc1S(=O)(=O)N2CC(=O)Nc1ccc(F)cc1 | +
CCC(CC)NCCCN1CCCC(O)C1 (centres undefined) | -
CCOc1ccc(S(=O)(=O)NCCn2c(-c3ccc(F)cc3)nc3cccnc32)cc1 | -
COc1cccc(S(=O)(=O)N2CCN(Cc3nc4cccnc4n3-c3cccc(F)c3)CC2)c1 | +
Cc1ccc(NCc2cc(=O)n3[nH]c(NCc4ccc(F)cc4)nc3n2)cc1Cl | -
CC(C)c1noc(C2CCCN2Cc2cc(C(C)(C)C)n[nH]2)n1 (centres undefined) | -
CCOC(=O)c1cc2ccsc2n1CC(=O)N(CC)c1cccc(C)c1 | -
CCOc1ccccc1NC(=O)CN1c2ccc(C(C)C)cc2-c2ccccc2S1(=O)=O | +
Cc1cc(Cn2cnc(-c3ccccc3)c2COCc2ccccc2)ccn1 | -
CCC1CCCCN1Cc1cc(=O)n2[nH]c(NCc3ccc(Cl)cc3)nc2n1 (centres undefined) | -
Cc1ccccc1NCc1cc(=O)n2[nH]c(NCc3ccccc3)nc2n1 | +
CCn1ccnc1-c1c(-c2ccccc2)ncn1CCN1CCCCC1CO (centres undefined) | -
Cc1cccc(NC(=O)CN2CCCN(Cc3ccccc3)S2(=O)=O)c1 | -
Cc1ccc(-c2cc(Nc3ccccc3Cl)nc(C)n2)cc1 | -
COc1ccc(C(=O)Nc2ccc(Nc3nc(C)cc(Nc4ccccc4)n3)cc2)cc1 | -
COc1ccc(Nc2nc(NCC3CCCO3)nc3c2cnn3-c2ccccc2)cc1 (centres undefined) | -
SMILES | FECH block
CCOC1CCN(C(=O)CCSCc2ccc(F)cc2)CC1 | -
CC(=O)c1cccc(-c2ccnc3[nH]ccc23)c1 | +
O=c1cc(CN2CCCC2)nc2nc(NCc3ccc(F)cc3)[nH]n12 | -
COc1ccc(NC(=O)CN2CCN(Cc3ccccc3C)S2(=O)=O)cc1Cl | -
Cc1cc(C)cc(Nc2nc(N(C)CCO)nc3c2cnn3-c2ccccc2)c1 | -
CC(C)c1ccc2c(c1)-c1ccccc1S(=O)(=O)N2CC(=O)NCCN1CCOCC1 | -
COc1ccc(N2CC(NC(=O)c3cc4ccccc4o3)CC2=O)cc1 (centres undefined) | -
CNC(=O)c1ccc(Cn2c(=O)c3cc(OC)c(OC)cc3n(CC(=O)NC(C)C)c2=O)cc1 | -
CC(C)CN1CCC(c2nc3c([nH]2)CCCNC3=O)C1 (centres undefined) | -
CC(=O)c1c(C)cc(C)c(-c2nccn2CCc2n[nH]c(=O)[nH]2)c1C | -
O=C(CN1CCCN(Cc2ccccc2)S1(=O)=O)Nc1ccc2c(c1)OCO2 | -
Cc1cc(N(C)C)nc(N2CCN(S(=O)(=O)c3ccc(Oc4ccccc4)cc3)CC2)n1 | -
CC(C)n1cnc2nc(CSc3ccccc3NC(=O)c3cccc(Cl)c3)cc(=O)n21 | -
Cc1cc(NC(=O)c2cccc(Cl)c2)n(-c2ncnc3c2cnn3-c2cccc(C)c2C)n1 | -
CCN(C1CCS(=O)(=O)C1)S(=O)(=O)c1cc(N2C(=O)CCS2(=O)=O)ccc1C (centres undefined) | +
CSc1nc(NCCN2CCOCC2)c(C#N)c(-c2ccccc2)n1 | -
Fc1ccc(-n2cccn2)c(CN2CCC(OCc3cccnc3)CC2)c1 | -
COc1ccc(CN2CCN(C(=O)c3nc4ccccc4n(C)c3=O)CC2)c(OC)c1OC | +
COc1ccc(CNc2nc3nc(CNc4cc(Cl)ccc4OC)cc(=O)n3[nH]2)cc1 | -
Cc1ccc(C)c(CN2CCCN(CC(=O)NC3CCCC3)S2(=O)=O)c1 | -
Cc1[nH]cnc1CN(C)C1CC(C)(C)NC(C)(C)C1 | -
